# High-throughput results (PubChem BioAssay)
# Only some compounds are listed: those with a hit (about 2.1% of all), similar ones and a draw of the others.
# Wee1 stabilizer: blocks degradation of human Wee1 kinase; AID 1321; 220,000 tested, 1.2% active; reporter increase, % at 5 µM; HeLa Luc-Wee1K328M stability, luciferase luminescence; 100% = proteasome inhibitor MG132 effect; P30291;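 active = activation above the mean of all tested compounds plus 3 SD, set per screening run, cut at about 8.8% in these data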;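 also: cells exposed to compound for 20 h before luminescence read; 0% = DMSO alone and 100% = MG132 at 30 µM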
# Target sequence (P30291 whole entry K328M): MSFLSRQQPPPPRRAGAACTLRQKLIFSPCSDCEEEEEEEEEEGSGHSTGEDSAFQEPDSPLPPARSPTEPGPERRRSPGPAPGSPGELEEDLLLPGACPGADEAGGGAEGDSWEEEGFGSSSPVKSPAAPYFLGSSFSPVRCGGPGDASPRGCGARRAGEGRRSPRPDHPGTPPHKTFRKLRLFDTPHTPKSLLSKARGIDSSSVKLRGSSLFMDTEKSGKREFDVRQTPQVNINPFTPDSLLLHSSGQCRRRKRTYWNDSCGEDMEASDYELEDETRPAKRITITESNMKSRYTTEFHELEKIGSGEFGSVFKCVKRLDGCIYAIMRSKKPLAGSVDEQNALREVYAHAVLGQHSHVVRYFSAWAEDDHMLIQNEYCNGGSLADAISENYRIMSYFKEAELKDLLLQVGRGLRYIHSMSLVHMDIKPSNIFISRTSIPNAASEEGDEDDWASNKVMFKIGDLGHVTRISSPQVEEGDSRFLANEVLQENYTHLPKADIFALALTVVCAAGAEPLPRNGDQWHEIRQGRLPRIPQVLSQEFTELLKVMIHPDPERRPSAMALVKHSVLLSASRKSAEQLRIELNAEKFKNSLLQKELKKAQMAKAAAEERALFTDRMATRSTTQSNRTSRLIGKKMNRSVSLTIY
# Platelet DG rel: modulates dense granule release in human platelets; human platelet-rich plasma, SFLLRN dense granule ATP release, luminescence; inhibition, %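 (compounds screened at 7.5 µM in platelet-rich plasma)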; 300,000 tested, 0.22% active;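 active = mean replicate score, as percent of positive control, at or above 50; inconclusive = mean below 50 but at least one replicate at or above 50; inactive = mean and every replicate below 50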
# aSyn 5UTR inh: MLPCN primary screen, SNCA 5' untranslated region. alpha-synuclein 5'UTR reporter, inhibitor activity. inhibition, % (tested at 7.5 µM). 300,000 tested, 0.82% active. AID 1813; in the data active = inhibition above about 60%; inconclusive = no clear call, values can overlap the other calls;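 also: H4 neuroglioblastoma cells stably carrying SNCA 5'UTR luciferase fusion; 0% = DMSO wells and 100% = positive control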
# HIF activator: HIF pathway transcriptional activation | activation, % at 7.5 µM (by protocol) | 300,000 tested, 0.32% active | U2OS HRE-luciferase reporter, luminescence; normalized: DMSO 0%, desferrioxamine 100%;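 active = mean activation of at least 10% of the iron chelator positive control signal, with at least half of replicates also reaching 10%; inconclusive = mean and replicate majority disagree about reaching 10%; inactive = mean and most replicates under 10%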
# KLF5 inh: suppresses KLF5 promoter-driven expression | 290,000 tested, 0.23% active | inhibition, % at 5 µM | DLD-1 KLF5 promoter-luciferase reporter, luminescence;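 active = inhibition above a per-plate limit of that plate's mean compound inhibition plus 3 SD, cut at about 60% in these data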;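 also: 0% = DMSO wells and 100% = LY294002 at 200 µM; higher means less KLF5 promoter-driven luciferase light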
# * marks the source's active call; other numbers are inactive results; u = inconclusive; x = no result given.
SMILES,Wee1 stabilizer,Platelet DG rel,aSyn 5UTR inh,HIF activator,KLF5 inh
N/C(=N\OC(=O)C(c1ccccc1)c1ccccc1)c1cccnc1,-3,1,6,72*,7
COc1ccccc1-c1noc(-c2ccncc2)n1,8,20,-74,2,-74
CC1CCCCC1NC(=O)COC(=O)c1cc(=O)c2ccccc2o1 (centres undefined),-2,-1,-11,0,-44
CN(C)S(=O)(=O)c1cccc(CSCc2cccc(S(=O)(=O)N(C)C)c2)c1,x,-5,27,-16,14
CCc1nc(SCc2ccccc2C)n[nH]1,x,-6,-35,-30,-37
O=c1cc(-c2ccccc2Cl)oc2cc(O)cc(O)c12,-1,-1,-58,-1,0
COc1ccc(NC(=O)CO/N=C2\CCCc3nonc32)cc1,1,-14,16,0,-20
Cc1ccc(N2C(=O)C3C4C=CC(CC4)C3C2=O)c([N+](=O)[O-])c1 (centres undefined),x,-5,9,1,-20
Cc1cc(C)c2c3c(sc2n1)C(=O)N(c1ccccc1C)CC(=O)N3,9.5*,-9,-12,0,2
O=C(CSc1nnc(-c2ccncc2)o1)N1CCc2ccccc2C1,0,19,-1,0,-31
CCOc1cccc(CN2CCN(Cc3ccc(C)o3)C(CCO)C2)c1O (centres undefined),9.3*,3,-22,0,-18
CCC(=NCCc1c(C)[nH]c2ccc(OC(F)(F)F)cc12)C1=C(O)CC(c2ccccc2)CC1=O (centres undefined),-2,12,107*,0,-25
CN1CCN(C(CNS(=O)(=O)c2ccc([N+](=O)[O-])cc2)c2ccc(F)cc2)CC1 (centres undefined),x,8,-2,0,x
O=C(N/N=C/c1ccccc1Cl)c1[nH]c2ccc(Br)cc2c1-c1ccccc1,11*,0,71*,0,13
O=S(=O)(c1ccc2c(c1)C(=NO)c1cc(S(=O)(=O)N3CCCCC3)ccc1-2)N1CCCCC1,0,-6,96*,-6,-6
Cc1ccc(N2CCN(S(=O)(=O)c3ccc4c(c3)oc(=O)n4C)CC2C)cc1 (centres undefined),x,3,8,0,-15
CCOC(=O)N1CCN(C(=O)c2ccc(Cn3c(=S)[nH]c4cc(OCC)c(OCC)cc4c3=O)cc2)CC1,-2,23,34,18*,2
c1ccc2c(c1)cnc1ccccc12,5,-6,-22,1,-21
COc1ccc(N2CCN(c3nc4c(c(=O)n(C)c(=O)n4C)n3Cc3ccccc3)CC2)cc1,3,50*,9,0,-12
CC1CCCCN1C(=O)Cn1c(=O)oc2cc(S(=O)(=O)N3CCCC3)ccc21 (centres undefined),x,6,15,0,3
CCOc1ccc2c(c1)c1nnc(SCC3CCCO3)nc1n2C (centres undefined),-1,-1,-39,93*,-67
O=C(Nc1ccc(N2CCN(C(=O)c3ccc(Cl)cc3)CC2)cc1)c1ccc([N+](=O)[O-])o1,0,-9,120*,-8,-28
COc1ccc(-c2nn(C)c(=O)[nH]2)cc1,11*,-5,3,-1,-22
CN(C)Cc1ccccc1Sc1ccc2c(c1)CCCC2,x,4,104*,0,x
Clc1cccc(Cl)c1C1=NOC(c2nnc(-c3ccccc3)o2)C1 (centres undefined),x,0,-56,1,x
SMILES,Wee1 stabilizer,Platelet DG rel,aSyn 5UTR inh,HIF activator,KLF5 inh
C#Cc1cccc(NC(=O)c2ccc3c(c2)C(=O)N(Cc2cccnc2)C3=O)c1,x,4,-14,0,6
CC(C)(C)N1C(=O)[C@H]2[C@@H](c3ccc(Br)cc3)N3C(=O)N(c4cccc(Cl)c4)C(=O)[C@@]3(Cc3ccccc3)[C@H]2C1=O,x,-6,9,0,x
Nc1c(S(=O)(=O)c2cccc(Cl)c2)c2nc3ccccc3nc2n1/N=C/c1ccc(O)c(O)c1,-1,5,89*,1,23
COc1cc(C(=O)NC(CCSC)C(=O)OCc2cc([N+](=O)[O-])cc3c2OCOC3)cc(OC)c1OC (centres undefined),9.6*,3,21,-1,13
COC(=O)c1cc(NS(=O)(=O)c2ccc(C)c3ccccc23)ccc1N1CCOCC1,9.0*,-9,-22,0,6
CCn1c(SCC(=O)NC(=O)NCc2ccco2)nc2sc(C)c(C)c2c1=O,9.8*,-18,10,0,-56
COc1cccc(N2CCN(S(=O)(=O)c3ccc(-n4cnnn4)cc3)CC2)c1,x,3,4,0,-22
COc1cc(/C=N/NC(=O)c2cccc(S(=O)(=O)N3CCCC3)c2)cc(OC)c1O,x,0,3,0,x
CCCCCOc1ccc(NC(=O)C(=O)NCCCn2ccnc2)cc1,7,-10,63*,-1,-39
CCCn1c(C2CCCN2c2nc(-c3cccc(Br)c3)cs2)nc2ccccc21 (centres undefined),x,5,-93,0,-15
O=C(NCCC1=CCCCC1)NC1CCCCC1,4,54*,-51,1,-103
NC(=O)N1CCN(C(=O)c2ccco2)CC1,1,51*,4,0,-38
O=C(CN1CCN(c2ccc(F)cc2)CC1)NCc1cccs1,9.0*,2,-6,-1,-6
O=C1CC(c2ccccc2)CC(O)=C1C=Nc1cccc(Cl)c1 (centres undefined),9.6*,4,-4,0,-8
COCCNC(=O)C(c1ccc(F)cc1)N(C(=O)CCC(=O)Nc1nccs1)c1ccc(C)cc1 (centres undefined),2,4,10,0,-12
O=C(/C=C/Nc1ccc(Oc2ccccc2)cc1)c1ccco1,3,53*,-201,2,-15
CCOc1ccc(NC(=O)CSc2nnc(Cn3cnc4ccccc43)n2C)cc1,2,-6,-7,20*,-30
COc1ccccc1-c1cc(C(F)(F)F)nc(S(=O)(=O)CCCC(=O)NC(C)C)n1,-1,-5,-46,24*,17
O=C(c1ccc(C(F)(F)F)cc1)C1CCCN(C(=O)CN2C(=O)CSC2=O)C1 (centres undefined),9.8*,17,-16,2,-21
Cc1cnc([N+](=O)[O-])n1CCOC(=O)NC(=O)c1ccccc1Cl,0,2,14,0,-8
CC(=O)c1cccc(OC(=O)c2ccc3c(=O)n4c(nc3c2)CCC4)c1,x,-5,-2,-3,x
Cn1c(CNC(=O)c2ccco2)nnc1SCC(=O)c1ccc(Br)cc1,x,-1,1,-7,-16
C/C(CC(=O)Nc1cccc(Br)c1)=N\NC(=O)c1ccc(O)cc1O,x,0,-31,1,-45
CCN(CC)c1ccc(C(=S)NC2CCCCC2)cc1,-1,5,-64,1,-25
Cc1ccc(NS(=O)(=O)c2cc(C(=O)N3CCN(C)CC3)ccc2C)cc1C,8.9*,9,-7,0,-39
CCCc1ccc(-c2cc(C(=O)NN3CCOCC3)c3ccccc3n2)cc1,0,5,-93,2,-60
COc1cc(/C=C\C(=O)NCc2ccc3c(c2)cc(C)n3C)cc(OC)c1OC,15*,-5,4,0,-3
O=C(Nc1ccc(NC(=O)c2cc3ccccc3o2)cc1)c1ccc2c(c1)OCCO2,-1,1,71*,-3,-10
COc1ccc(C(NC(C)=O)c2ccc3cccnc3c2O)c(OC)c1 (centres undefined),x,-26,83*,65*,x
